This is one part of a sample in which the strongest signals are shown more often than they occur.
Tests used:
Assay in all cases: glycan array binding signal (z-score within array); higher = stronger binding
Conditions in all cases: glycan notation: IUPAC condensed, linker removed
[1] = biological target: Fuc(a1-2)Gal(b1-3)GlcNAc(b1-2)Man(a1-3)[Fuc(a1-2)Gal(b1-3)GlcNAc(b1-2)Man(a1-6)]Man(b1-4)GlcNAc(b1-4)[Fuc(a1-6)]GlcNAc
Summary of the method: (§1)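 The binding signal is a Z-score computed within each array. Data were drawn from 3228 arrays in the Consortium for Functional Glycomics database, restricted to those with a known protein sequence. Scores were averaged over arrays of the same protein sequence at different concentrations or buffers, and over linkers, and negative values can be taken as non-binding.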

[2] = biological target: Fuc(a1-2)Gal(b1-3)[Fuc(a1-4)]GlcNAc(b1-3)[Fuc(a1-3)[Gal(b1-4)]GlcNAc(b1-6)]Gal(b1-4)Glc
Summary of the method: as §1

[3] = biological target: Fuc(a1-2)Gal(b1-3)[Fuc(a1-4)]GlcNAc(b1-3)[Gal(b1-4)GlcNAc(b1-6)]Gal(b1-4)Glc
Summary of the method: as §1

[4] = biological target: Fuc(a1-2)Gal(b1-4)[Fuc(a1-3)]GlcNAc(b1-3)GalNAc
Summary of the method: as §1

[5] = biological target: Fuc(a1-2)[Gal(a1-3)]Gal(b1-4)Glc
Summary of the method: as §1

[6] = biological target: Fuc(a1-2)[Gal(a1-3)]Gal(b1-4)GlcNAc(b1-3)GalNAc
Summary of the method: as §1

[7] = biological target: Fuc(a1-2)[GalNAc(a1-3)]Gal
Summary of the method: as §1

[8] = biological target: Fuc(a1-2)[GalNAc(a1-3)]Gal(b1-3)GlcNAc(b1-3)GalNAc
Summary of the method: as §1

[9] = biological target: Fuc(a1-2)[GalNAc(a1-3)]Gal(b1-4)[Fuc(a1-3)]GlcNAc
Summary of the method: as §1

[10] = biological target: Fuc(a1-2)[GalNAc(a1-3)]Gal(b1-4)[Fuc(a1-3)]GlcNAc(b1-3)GalNAc
Summary of the method: as §1

[11] = biological target: Fuc(a1-2)[GalNAc(b1-3)]Gal
Summary of the method: as §1

[12] = biological target: Fuc(a1-3)[Gal(b1-4)]Glc6S
Summary of the method: as §1

[13] = biological target: Fuc(a1-3)[Gal(b1-4)]GlcNAc(b1-3)GalNAc
Summary of the method: as §1

[14] = biological target: Gal(b1-3)[Fuc(a1-4)]GlcNAc(b1-2)Man(a1-3)[Gal(b1-3)[Fuc(a1-4)]GlcNAc(b1-2)Man(a1-6)]Man(b1-4)GlcNAc(b1-4)GlcNAc
Summary of the method: as §1

[15] = biological target: Gal(b1-3)[Fuc(a1-4)]GlcNAc(b1-2)Man(a1-3)[Gal(b1-3)[Fuc(a1-4)]GlcNAc(b1-2)Man(a1-6)]Man(b1-4)GlcNAc(b1-4)[Fuc(a1-6)]GlcNAc
Summary of the method: as §1

Gal(b1-4)Glc6S = biological target: Gal(b1-4)Glc6S
Summary of the method: as §1

[16] = biological target: Gal(b1-4)GlcNAc(b1-2)[Gal(b1-4)GlcNAc(b1-4)]Man(a1-3)[GlcNAc(b1-4)][Gal(b1-4)GlcNAc(b1-2)Man(a1-6)]Man(b1-4)GlcNAc(b1-4)GlcNAc
Summary of the method: as §1

[17] = biological target: Gal(b1-4)GlcNAc(b1-3)Gal(b1-4)[Fuc(a1-3)GlcNAc(b1-6)]Gal(b1-4)Glc
Summary of the method: as §1

Gal3S6S(b1-4)GlcNAc6S = biological target: Gal3S6S(b1-4)GlcNAc6S
Summary of the method: as §1

[18] = biological target: GalNAc(a1-3)GalNAc(b1-3)Gal(a1-4)Gal(b1-4)Glc
Summary of the method: as §1

GalNAc(b1-6)GalNAc = biological target: GalNAc(b1-6)GalNAc
Summary of the method: as §1

Glc(a1-6)Glc(a1-6)Glc = biological target: Glc(a1-6)Glc(a1-6)Glc
Summary of the method: as §1

GlcA(b1-3)GlcNAc = biological target: GlcA(b1-3)GlcNAc
Summary of the method: as §1

[19] = biological target: GlcNAc(a1-4)Gal(b1-4)GlcNAc(b1-3)Gal(b1-4)GlcNAc(b1-3)Gal(b1-4)GlcNAc
Summary of the method: as §1

[20] = biological target: GlcNAc(b1-2)Man(a1-3)[GlcNAc(b1-2)Man(a1-6)]Man(b1-4)GlcNAc(b1-4)GlcNAc
Summary of the method: as §1

[21] = biological target: GlcNAc(b1-3)Gal(b1-4)GlcNAc(b1-3)Gal(b1-4)GlcNAc
Summary of the method: as §1

GlcNAc(b1-3)GalNAc = biological target: GlcNAc(b1-3)GalNAc
Summary of the method: as §1

[22] = biological target: GlcNAc(b1-3)[GlcNAc(b1-4)][GlcNAc(b1-6)]GlcNAc
Summary of the method: as §1

Kdn(a2-3)Gal(b1-3)GlcNAc = biological target: Kdn(a2-3)Gal(b1-3)GlcNAc
Summary of the method: as §1

[23] = biological target: Man(a1-2)Man(a1-3)[Man(a1-2)Man(a1-6)]Man(a1-6)[Man(a1-2)Man(a1-2)Man(a1-3)]Man
Summary of the method: as §1

Man(b1-4)GlcNAc = biological target: Man(b1-4)GlcNAc
Summary of the method: as §1

[24] = biological target: Neu5Ac(a2-3)Gal(b1-4)[Fuc(a1-3)]GlcNAc(b1-3)GalNAc
Summary of the method: as §1

[25] = biological target: Neu5Ac(a2-3)[GalNAc(b1-4)]Gal(b1-4)GlcNAc
Summary of the method: as §1

[26] = biological target: Neu5Ac(a2-6)Gal(b1-4)GlcNAc
Summary of the method: as §1

[27] = biological target: Neu5Ac(a2-8)Neu5Ac(a2-8)Neu5Ac
Summary of the method: as §1

B1: pullulanase (Streptococcus pyogenes), Q8KLP1 (protein)
chain: MKKKVNQGSKRYQYLLKKWGIGFVIAATGTVMLGCIPSILTHQVAAKTIVGLARDEAQQGDGNAKSGDGFQSSSKEAKPVLDSSSANPASIAEHHLRMHFKTLPAGESLGSLGLWVWGDVDQPSKDWPNGAITMTKAKKDDYGYYLDVPLAAKHRQQVSYLINNKAGENLSKDQHIPLLTPKMNEVWIDENYHAHAYRPLKKGYLRINYHNQSGHYDNLAVWTFKDVKTPTTDWPNGLDLSHKGPYGAYVDVPLKEGANEIGFLILDKSKTGDAIKVQPKDYLFKELDNHTQVFVKDTDPKVYNNPYYIDQVSLKGAEQTTPNEIKAIFTTLDGLDEDAVKQNIKITDKAGKTVAIDELTLDKDKSVMTLKGDFKAQGAVYTVTFGEVSQVARQSWQLKDKLYAYDGELGATLAKDGSVDLALWSPSADSVKVVVYDKQDQTKVVGQADLTKSDKGVWRAHLTSDSVKGISDYTGYYYLYEITRGQEKVMVLDPYAKSLAAWNDATATDDIKTAKAAFIDPSKLGPTGLDFAKINNFKKREDAIIYEAHVRDFTSDKALEGKLTHPFGTFSAFVEQLDYLKDLGVTHVQLLPVLSYFYANELDKTRSTAYTSSDNNYNWGYDPQHYFALSGMYSANPNDPALRIAELKNLVNEIHKRGMGVIFDVVYNHTARTYLFEDLEPNYYHFMNADGTARESFGGGRLGTTHAMSRRILVDSITYLTREFKVDGFRFDMMGDHDAAAIEQAFKAAKAINPNTIMIGEGWRTYQGDEGKKEIAADQDWMKATNTVGVFSDDIRNTLKSGFPNEGTAAFITGGAKNLEGLFKTIKAQPSNFEADAPGDVVQYIAAHDNLTLHDVIAKSINKDPKVAEEEIHKRIRLGNTMILTAQGTAFIHSGQEYGRTKQLLNPDYKTKVSDDKVPNKATLIDAVAQYPYFIHDSYDSSDAVNHFDWAKATDSIAHPISNQTKAYTQGLIALRRSTDAFTKATKAEVDRDVTLITQAGQDGIQQEDLIMGYQTVASNGDRYAVFVNADNKTRKVVLPQAYRYLLGAQVLADAEQVGVTAIAKPKGVQFTKEGLTIDGLTALVLKVSSKTANPSQQKSQTDNHQTKTPDGSKDLDKSLMTRPKRAKTNQKLPKTGEAPSKGLLAAGVALLLLAISLLMKRQKD
For B1, the “glycan array binding signal (z-score)” value [1] was 1.26, the “glycan array binding signal (z-score)” value [2] was 4.09 and the “glycan array binding signal (z-score)” value [3] was -1.13. For the same binder, the “glycan array binding signal (z-score)” value [4] was 3.14, the “glycan array binding signal (z-score)” value [5] was -0.403 and the “glycan array binding signal (z-score)” value [6] was -0.009. For the same binder, the “glycan array binding signal (z-score)” value [7] was -0.236, the “glycan array binding signal (z-score)” value [8] was 2.51 and the “glycan array binding signal (z-score)” value [9] was -0.025. For the same binder, the “glycan array binding signal (z-score)” value [10] was 1.05, the “glycan array binding signal (z-score)” value [11] was -0.628 and the “glycan array binding signal (z-score)” value [12] was -0.252. The “glycan array binding signal (z-score)” value [13] was 0.189, the “glycan array binding signal (z-score)” value [14] was 6.24 and the “glycan array binding signal (z-score)” value [15] was 2.86. For the same binder, the “glycan array binding signal (z-score)” value (Gal(b1-4)Glc6S) was -0.375, the “glycan array binding signal (z-score)” value [16] was 0.829 and the “glycan array binding signal (z-score)” value [17] was -0.926. The “glycan array binding signal (z-score)” value (Gal3S6S(b1-4)GlcNAc6S) was -0.367, the “glycan array binding signal (z-score)” value [18] was -1.28 and the “glycan array binding signal (z-score)” value (GalNAc(b1-6)GalNAc) was -0.145. For the same binder, the “glycan array binding signal (z-score)” value (Glc(a1-6)Glc(a1-6)Glc) was 2.49, the “glycan array binding signal (z-score)” value (GlcA(b1-3)GlcNAc) was 2.61 and the “glycan array binding signal (z-score)” value [19] was 0.594. For the same binder, the “glycan array binding signal (z-score)” value [20] was -0.014, the “glycan array binding signal (z-score)” value [21] was -1.14 and the “glycan array binding signal (z-score)” value (GlcNAc(b1-3)GalNAc) was 0.154. For the same binder, the “glycan array binding signal (z-score)” value [22] was -0.834, the “glycan array binding signal (z-score)” value (Kdn(a2-3)Gal(b1-3)GlcNAc) was -0.039 and the “glycan array binding signal (z-score)” value [23] was 0.204. The “glycan array binding signal (z-score)” value (Man(b1-4)GlcNAc) was 0.398, the “glycan array binding signal (z-score)” value [24] was 2.87 and the “glycan array binding signal (z-score)” value [25] was -0.879. For the same binder, the “glycan array binding signal (z-score)” value [26] was 2.52 and the “glycan array binding signal (z-score)” value [27] was -0.738.
